Assay results reported in PubChem BioAssay.
Activity calls are given as the source filed them.

Legend:
[1] = test system: PRMT1 (protein arginine N-methyltransferase 1); assay: small molecules binding arginine methyltransferase PRMT1 – biochemical, small-molecule microarray, 635 nm fluorescence, primary screen (AID 1088); conditions: higher = more signal;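 note: binding of Prmt1 protein to compounds spotted on small-molecule microarray slides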
[2] = growth effects on S. cerevisiae YJM789 – YJM789 clinical isolate, OD600, 24 h, basal, primary screen (AID 1089); conditions: higher = more signal, called active from +8 up or from −8 down;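 note: growth of clinical yeast isolate S. cerevisiae YJM 789 seeded 1000 cells per well; test concentration not given here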
[3] = S. pombe growth modifiers, basal conditions – strain 972, OD600, 24 h, no modulator, primary screen (AID 1090);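 note: basal condition with compound alone and no growth modifier present; test concentration not given here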; conditions: S. pombe 972 growth, higher = more signal, called active from +8 up or from −8 down
[4] = budding yeast growth modifiers under rapamycin – strain BY4716, OD600, 96 h, primary screen (AID 1091); note: test concentration not given here; conditions: S. cerevisiae BY4716 + rapamycin, higher = more signal, called active from +8 up or from −8 down
[5] = target: Torsin-1A-interacting protein 2 (Homo sapiens) (UniProt Q8NFQ8); assay: small molecules binding lysate-expressed LULL1 – cell lysate, human LULL1 lysate, 635/667 nm fluorescence, primary screen (AID 1092); conditions: small-molecule microarray, hLULL1 lysate binding, 635 nm fluorescence; higher = more signal;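 note: probe is lysate of COS7 cells overexpressing human LULL1; score merges per-feature 667 nm fluorescence with signal-to-noise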
[6] = optical density change of DRC41 E. coli – strain DRC41, OD650, 24 h, E. coli filamentation project, primary screen (AID 1093);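 note: MC1000 strain lacking acrAB efflux and sulA so SOS filamentation is blocked; test concentration not given here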; conditions: E. coli DRC41 growth, higher = more signal, called active from +8 up or from −8 down
[7] = probe aLefty2 binding to arrayed compounds – biochemical, biotinylated probe, 635/667 nm fluorescence, primary screen (AID 1094); conditions: small-molecule microarray, higher = more signal;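 note: score merges spot fluorescence near 667 nm with spot signal-to-noise ratio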
[8] = test system: Noggin (protein binding on small-molecule microarray); assay: small molecules binding Noggin protein – biochemical, 635/667 nm fluorescence, primary screen (AID 1095); conditions: 635 nm fluorescence, higher = more signal;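 note: score merges 667 nm feature fluorescence with signal to noise over triplicate slides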
[9] = target: Neurogenic locus notch homolog protein 3 (Homo sapiens) (UniProt Q9UM47); assay: small molecules binding NOTCH3 protein – biochemical, 635/667 nm fluorescence, primary screen (AID 1096); conditions: small-molecule microarray, 635 nm fluorescence, higher = more signal
[10] = probe aEGFR binding to arrayed compounds – biochemical, biotinylated probe, 635/667 nm fluorescence, primary screen (AID 1097); conditions: small-molecule microarray, higher = more signal;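 note: probe is a biotinylated anti-EGFR antibody binding compounds printed on slides; score combines fluorescence near 667 nm and signal to noise of each spot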
[11] = test system: Plasmodium falciparum Sir2 (PF13_0152, Sir2A); assay: Plasmodium falciparum Sir2A binding compounds – biochemical, small-molecule microarray, 635 nm fluorescence, primary screen (AID 1098); conditions: fluorescence 635 nm, higher = more signal;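 note: score merges spot fluorescence intensity with its signal-to-noise ratio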
[12] = probe aDKK1 binding to arrayed compounds – biochemical, biotinylated probe, 635/667 nm fluorescence, primary screen (AID 1099); conditions: small-molecule microarray, higher = more signal;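 note: score merges 667nm spot fluorescence with signal to noise across triplicate slides; reference of the scale not given here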
[13] = probe aCHRDL2 binding to arrayed compounds – biochemical, biotinylated probe, 635/667 nm fluorescence, primary screen (AID 1100); conditions: small-molecule microarray, higher = more signal
[14] = change in splice reporter luminescence, either direction, cell-based, HEK293, spliceosome inhibition project, primary screen (AID 1101); conditions: HEK293 splicing luciferase reporter, 24 h, higher = more signal, called active from +8 up or from −8 down;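 note: HEK293 cells carrying a splicing-competent luciferase reporter gene; test concentration not given here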
[15] = target: Fibroblast growth factor 10 (Homo sapiens) (UniProt O15520); assay: compounds binding fibroblast growth factor 10 – biochemical, small-molecule microarray, 635 nm fluorescence, primary screen (AID 1102); conditions: FGF10 binding, fluorescence 635 nm, higher = more signal
[16] = test system: glycogen synthase kinase-3 (GSK3A per assay name; protocol says GSK3B); assay: compounds binding glycogen synthase kinase-3 – biochemical, small-molecule microarray, 635 nm fluorescence, GSK3A, primary screen (AID 1103); conditions: fluorescence 635 nm, higher = more signal; note: the record names both GSK3A and GSK3B
[17] = target: Epidermal growth factor receptor (Homo sapiens) (UniProt P00533); assay: compounds binding epidermal growth factor receptor – biochemical, small-molecule microarray, 635 nm fluorescence, primary screen (AID 1104); conditions: EGFR binding, higher = more signal;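 note: score merges 667 nm emission intensity with spot signal to noise over triplicate slides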
[18] = target: Follistatin-related protein 3 (Homo sapiens) (UniProt O95633); assay: compounds binding follistatin-related protein 3 – biochemical, small-molecule microarray, 635 nm fluorescence, primary screen (AID 1105); conditions: FSTL3 binding, higher = more signal;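 note: score merges emission near 667 nm and signal to noise per printed spot across three slides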
[19] = target: Dickkopf-related protein 1 (Homo sapiens) (UniProt O94907); assay: small molecules binding DKK1 protein – biochemical, small-molecule microarray, 635 nm fluorescence scan, primary screen (AID 1106); conditions: higher = more signal;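 note: score merges emission near 667 nm with signal to noise over three replicate slides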
[20] = test system: Inhibin beta A chain (activin A); assay: small molecules binding activin A – biochemical, small-molecule microarray, 635 nm fluorescence scan, primary screen (AID 1107); conditions: INHBA, higher = more signal;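 note: mouse activin A protein probed at 4.33 µg/mL on printed slides; score merges bound-protein fluorescence near 667 nm with spot signal-to-noise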

Fibroblast growth factor 10 (Homo sapiens), sequence (O15520 whole entry, looked up): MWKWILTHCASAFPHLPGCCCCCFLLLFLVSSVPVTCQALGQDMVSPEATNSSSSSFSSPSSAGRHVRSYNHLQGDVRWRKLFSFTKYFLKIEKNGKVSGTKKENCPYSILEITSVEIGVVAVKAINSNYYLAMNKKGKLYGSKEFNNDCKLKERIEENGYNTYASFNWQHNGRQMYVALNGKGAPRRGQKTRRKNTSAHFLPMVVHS
Dickkopf-related protein 1 (Homo sapiens), sequence (O94907 whole entry, looked up): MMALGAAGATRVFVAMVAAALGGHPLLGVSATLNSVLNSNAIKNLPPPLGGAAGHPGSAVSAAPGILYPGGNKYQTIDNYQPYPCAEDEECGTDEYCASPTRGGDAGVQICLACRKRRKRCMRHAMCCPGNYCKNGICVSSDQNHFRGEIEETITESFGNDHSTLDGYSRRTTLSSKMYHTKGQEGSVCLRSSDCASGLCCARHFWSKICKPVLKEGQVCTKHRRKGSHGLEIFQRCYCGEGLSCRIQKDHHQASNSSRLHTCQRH
Neurogenic locus notch homolog protein 3 (Homo sapiens), sequence (Q9UM47 whole entry, looked up): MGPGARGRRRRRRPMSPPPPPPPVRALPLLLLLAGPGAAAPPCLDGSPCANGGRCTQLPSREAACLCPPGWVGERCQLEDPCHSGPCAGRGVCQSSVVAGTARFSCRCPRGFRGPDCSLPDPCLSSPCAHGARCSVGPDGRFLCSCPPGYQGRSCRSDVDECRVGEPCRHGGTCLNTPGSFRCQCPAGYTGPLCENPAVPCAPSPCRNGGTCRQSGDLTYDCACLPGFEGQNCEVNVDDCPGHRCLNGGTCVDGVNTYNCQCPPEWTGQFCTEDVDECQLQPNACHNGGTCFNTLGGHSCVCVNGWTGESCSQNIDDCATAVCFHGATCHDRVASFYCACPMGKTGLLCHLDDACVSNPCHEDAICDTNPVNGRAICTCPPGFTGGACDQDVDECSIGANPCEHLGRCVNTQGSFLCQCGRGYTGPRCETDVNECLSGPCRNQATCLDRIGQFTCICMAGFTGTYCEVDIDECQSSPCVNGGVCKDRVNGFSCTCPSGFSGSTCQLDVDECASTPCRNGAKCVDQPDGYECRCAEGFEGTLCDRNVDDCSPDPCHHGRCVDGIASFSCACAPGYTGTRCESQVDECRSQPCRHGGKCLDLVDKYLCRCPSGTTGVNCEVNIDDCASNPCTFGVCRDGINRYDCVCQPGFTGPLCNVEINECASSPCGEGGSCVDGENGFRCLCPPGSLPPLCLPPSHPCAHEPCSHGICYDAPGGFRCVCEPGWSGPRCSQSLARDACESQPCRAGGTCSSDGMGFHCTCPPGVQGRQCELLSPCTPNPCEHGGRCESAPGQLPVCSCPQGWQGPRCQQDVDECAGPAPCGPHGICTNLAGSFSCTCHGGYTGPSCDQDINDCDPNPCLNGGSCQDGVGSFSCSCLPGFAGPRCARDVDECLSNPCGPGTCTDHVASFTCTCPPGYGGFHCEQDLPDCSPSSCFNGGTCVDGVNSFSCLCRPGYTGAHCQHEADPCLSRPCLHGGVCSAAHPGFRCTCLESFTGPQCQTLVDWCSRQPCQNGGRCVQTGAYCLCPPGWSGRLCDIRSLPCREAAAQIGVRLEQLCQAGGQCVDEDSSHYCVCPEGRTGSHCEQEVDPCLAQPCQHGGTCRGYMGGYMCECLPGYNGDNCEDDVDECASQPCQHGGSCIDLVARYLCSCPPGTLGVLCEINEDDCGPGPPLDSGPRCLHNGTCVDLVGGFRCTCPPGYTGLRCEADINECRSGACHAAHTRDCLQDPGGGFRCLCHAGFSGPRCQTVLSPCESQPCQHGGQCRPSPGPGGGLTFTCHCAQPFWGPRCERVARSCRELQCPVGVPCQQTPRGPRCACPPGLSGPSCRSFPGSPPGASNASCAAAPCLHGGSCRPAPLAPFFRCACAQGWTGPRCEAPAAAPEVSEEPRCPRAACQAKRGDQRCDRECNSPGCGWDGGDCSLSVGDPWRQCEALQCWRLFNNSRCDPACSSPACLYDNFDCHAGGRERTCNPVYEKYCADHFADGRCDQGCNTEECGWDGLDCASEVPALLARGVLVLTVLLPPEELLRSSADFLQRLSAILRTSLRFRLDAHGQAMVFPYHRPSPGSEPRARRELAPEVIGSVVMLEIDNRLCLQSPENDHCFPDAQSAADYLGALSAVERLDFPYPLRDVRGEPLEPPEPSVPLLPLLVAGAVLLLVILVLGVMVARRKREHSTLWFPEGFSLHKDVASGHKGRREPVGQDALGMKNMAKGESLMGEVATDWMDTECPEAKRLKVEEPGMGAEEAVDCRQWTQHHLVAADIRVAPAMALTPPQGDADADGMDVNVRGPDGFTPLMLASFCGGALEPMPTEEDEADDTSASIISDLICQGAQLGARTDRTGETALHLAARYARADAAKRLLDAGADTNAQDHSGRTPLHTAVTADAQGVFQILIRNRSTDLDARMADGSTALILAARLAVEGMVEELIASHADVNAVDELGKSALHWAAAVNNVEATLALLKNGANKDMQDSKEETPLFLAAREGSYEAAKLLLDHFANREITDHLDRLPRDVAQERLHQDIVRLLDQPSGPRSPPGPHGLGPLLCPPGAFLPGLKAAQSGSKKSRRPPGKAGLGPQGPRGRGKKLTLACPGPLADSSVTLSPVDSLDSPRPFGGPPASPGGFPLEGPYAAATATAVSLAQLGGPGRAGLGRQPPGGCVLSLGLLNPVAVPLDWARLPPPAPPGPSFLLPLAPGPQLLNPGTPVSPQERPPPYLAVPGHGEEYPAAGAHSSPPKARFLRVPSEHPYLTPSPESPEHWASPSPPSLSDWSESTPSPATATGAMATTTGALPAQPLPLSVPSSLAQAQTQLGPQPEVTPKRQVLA
Follistatin-related protein 3 (Homo sapiens), sequence (O95633 whole entry, looked up): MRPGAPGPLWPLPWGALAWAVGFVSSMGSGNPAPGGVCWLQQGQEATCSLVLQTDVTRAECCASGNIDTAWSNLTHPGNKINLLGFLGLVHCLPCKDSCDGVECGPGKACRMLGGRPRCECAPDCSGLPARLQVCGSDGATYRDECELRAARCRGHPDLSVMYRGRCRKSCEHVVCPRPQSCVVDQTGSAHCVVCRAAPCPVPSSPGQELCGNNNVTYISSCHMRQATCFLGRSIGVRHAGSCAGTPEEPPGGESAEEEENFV
Torsin-1A-interacting protein 2 (Homo sapiens), sequence (Q8NFQ8 whole entry, looked up): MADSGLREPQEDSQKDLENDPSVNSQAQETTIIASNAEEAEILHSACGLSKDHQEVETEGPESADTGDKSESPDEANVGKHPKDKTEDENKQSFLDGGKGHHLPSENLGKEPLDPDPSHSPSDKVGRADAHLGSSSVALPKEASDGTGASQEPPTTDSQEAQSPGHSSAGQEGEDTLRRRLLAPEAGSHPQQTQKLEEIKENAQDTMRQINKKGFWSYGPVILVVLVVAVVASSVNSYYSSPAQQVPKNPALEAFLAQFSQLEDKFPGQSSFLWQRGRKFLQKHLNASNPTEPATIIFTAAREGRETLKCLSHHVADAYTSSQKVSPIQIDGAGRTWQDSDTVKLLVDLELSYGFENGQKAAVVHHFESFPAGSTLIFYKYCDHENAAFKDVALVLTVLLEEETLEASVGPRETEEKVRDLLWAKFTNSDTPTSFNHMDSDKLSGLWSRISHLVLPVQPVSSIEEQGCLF
Epidermal growth factor receptor (Homo sapiens), sequence (P00533 whole entry, looked up): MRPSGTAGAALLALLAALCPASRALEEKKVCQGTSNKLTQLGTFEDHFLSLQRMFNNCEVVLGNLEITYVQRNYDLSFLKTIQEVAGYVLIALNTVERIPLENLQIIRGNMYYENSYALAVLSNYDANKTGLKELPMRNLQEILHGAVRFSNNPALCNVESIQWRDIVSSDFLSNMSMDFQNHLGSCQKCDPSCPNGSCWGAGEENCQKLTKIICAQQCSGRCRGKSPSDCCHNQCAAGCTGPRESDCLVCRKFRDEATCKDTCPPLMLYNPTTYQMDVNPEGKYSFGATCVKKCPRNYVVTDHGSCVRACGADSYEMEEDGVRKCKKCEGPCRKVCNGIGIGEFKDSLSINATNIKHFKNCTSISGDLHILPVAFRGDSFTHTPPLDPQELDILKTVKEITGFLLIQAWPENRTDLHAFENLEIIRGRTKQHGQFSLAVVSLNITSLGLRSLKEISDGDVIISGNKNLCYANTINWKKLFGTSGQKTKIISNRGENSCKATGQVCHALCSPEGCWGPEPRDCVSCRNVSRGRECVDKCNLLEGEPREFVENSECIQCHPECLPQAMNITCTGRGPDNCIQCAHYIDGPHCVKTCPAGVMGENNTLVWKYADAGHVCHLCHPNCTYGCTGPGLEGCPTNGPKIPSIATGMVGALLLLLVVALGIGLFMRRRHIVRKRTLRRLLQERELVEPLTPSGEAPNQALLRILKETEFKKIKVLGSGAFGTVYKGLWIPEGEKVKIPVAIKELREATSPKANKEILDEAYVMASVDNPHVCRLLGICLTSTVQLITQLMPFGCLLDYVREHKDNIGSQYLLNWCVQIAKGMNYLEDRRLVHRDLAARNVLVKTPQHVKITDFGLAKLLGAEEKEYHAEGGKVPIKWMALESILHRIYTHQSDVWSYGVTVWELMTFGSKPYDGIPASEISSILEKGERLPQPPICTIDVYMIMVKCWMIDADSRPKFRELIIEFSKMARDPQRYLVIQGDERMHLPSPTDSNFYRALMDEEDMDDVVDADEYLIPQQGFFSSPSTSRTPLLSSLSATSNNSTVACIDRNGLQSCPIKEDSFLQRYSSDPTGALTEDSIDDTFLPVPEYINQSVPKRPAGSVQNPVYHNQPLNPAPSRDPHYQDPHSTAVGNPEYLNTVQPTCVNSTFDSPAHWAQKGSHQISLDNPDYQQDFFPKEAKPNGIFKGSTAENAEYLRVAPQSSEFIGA

| Compound | composite z-score [1] | z-score [2] | z-score [3] | z-score [4] | composite z-score [5] | z-score [6] | composite z-score [7] | composite z-score [8] | composite z-score [9] | composite z-score [10] | composite z-score [11] | composite z-score [12] | composite z-score [13] | z-score [14] | composite z-score [15] | composite z-score [16] | composite z-score [17] | composite z-score [18] | composite z-score [19] | composite z-score [20] |
| --- | --- | --- | --- | --- | --- | --- | --- | --- | --- | --- | --- | --- | --- | --- | --- | --- | --- | --- | --- | --- |
| O=C(CS)NCCCCCNC(=O)[C@H]1C[C@H]2C(=O)NCC(=O)N2[C@H]1c1cccc(OCCO)c1 | 0.151 | -0.881 (inactive) | 0.145 (inactive) | -0.336 (inactive) | 0.556 | 0.663 (inactive) | -0.0778 | 0.262 | -0.154 | -0.0987 | 1.59 | -0.248 | 0.504 | -0.957 (inactive) | -0.0137 | -1.11 | -0.538 | 0.101 | 0.129 | -0.462 |
| C#CCNCc1ccccc1 | -0.0993 | -0.514 (inactive) | -0.749 (inactive) | -0.157 (inactive) | -0.0541 | -0.276 (inactive) | -0.161 | 0.235 | 0.527 | -0.0435 | -0.375 | -0.192 | -0.288 | 0.258 (inactive) | 0.2 | 0.539 | 0.397 | 0.349 | 0.183 | 0.209 |
| COCC(=C=CC[C@@H](O)c1ccc(OCCO)cc1)C[C@@H](O)c1ccccn1 | 0.37 | -0.64 (inactive) | -1.13 (inactive) | -0.0669 (inactive) | 0.608 | -0.136 (inactive) | -0.0931 | 0.274 | -0.0817 | 0.361 | 0.0525 | -0.201 | -0.288 | 0.0733 (inactive) | 0.377 | 0.0621 | 0.0724 | 0.439 | 0.0579 | 1.18 |
| CN1C(=O)C2C=CC(C(O)c3ccc(F)cc3)N(N(c3ccccc3)c3ccccc3)C2C1=O (stereo not given) | 0.672 | 0.0729 (inactive) | 0.91 (inactive) | 0.0933 (inactive) | 1.86 | -1.2 (inactive) | 0.0606 | 0.3 | 0.121 | -0.0234 | 1.46 | 0.303 | 1.03 | 1.9 (inactive) | 0.103 | 0.0581 | -0.329 | 0.549 | -0.742 | 0.984 |
| CC(C)N1CC=CC23O[C@@H]4C=CCOC(=O)[C@@H]4[C@H]2C(=O)N(CCCCCO)[C@@H]3C1=O (stereo not given in full) | 0.637 | -1.04 (inactive) | -0.288 (inactive) | -2.25 (inactive) | 2.64 | 3.13 (inactive) | -0.137 | -0.325 | -0.107 | -0.111 | 0.818 | -0.288 | 0.248 | -1.54 (inactive) | -0.927 | -0.69 | -0.0616 | -0.266 | -0.758 | 0.66 |
| C=C(C)[C@@H]1CC=C(C(O)C2C=CC3C(=O)NC(=O)C3N2Nc2ccc(Cl)cc2Cl)CC1 (stereo not given in full) | 0.794 | -9.03 (active) | -5.22 (inactive) | 3.45 (inactive) | 2.91 | -2.91 (inactive) | 0.325 | -0.821 | 1.06 | 0.0044 | 0.576 | 0.802 | 1.3 | 0.172 (inactive) | 0.276 | 0.289 | 0.433 | 1.06 | 0.414 | 1.66 |
| C=C(/C(=C/C[C@H](OC(C)=O)c1ccc(OCCO)cc1)c1cc(C(=O)OC)ccc1OC)C(C)C | 1.55 | 0.71 (inactive) | -0.299 (inactive) | -0.874 (inactive) | 2.79 | 0.806 (inactive) | -0.0616 | 1.39 | 0.51 | -0.0828 | 1.53 | 0.0971 | -0.188 | -0.045 (inactive) | 1.12 | 0.451 | -0.296 | 0.647 | 0.196 | 0.326 |
| COC(=O)[C@@]1(Cc2ccc(OC)cc2)[C@H]2c3cc(C(=O)N4CCCC4)n(CCCNc4ncc(C(F)(F)F)cc4Cl)c3C[C@H]2CN1C(=O)c1ccccc1 | 0.0457 | -0.496 (inactive) | 1.11 (inactive) | 1.35 (inactive) | 1.8 | -0.537 (inactive) | 0.987 | 0.341 | 0.656 | 0.939 | 0.596 | 1.63 | 0.941 | -2.98 (inactive) | 0.595 | 0.673 | 0.659 | 0.95 | 0.244 | 1.11 |
| CC=CC(O)C1C=CC2C(=O)N(C)C(=O)C2N1N(c1ccccc1)c1ccccc1 (stereo not given) | 0.344 | 0.586 (inactive) | 1.91 (inactive) | 1.29 (inactive) | -0.472 | -0.357 (inactive) | 0.0973 | -0.0867 | 0.0161 | 0.248 | 0.293 | -0.0262 | 0.211 | 1.06 (inactive) | 0.128 | -0.343 | 1.19 | -0.315 | 0.653 | 1.12 |
| CCOC(=O)C[C@H]1[C@H](OC(=O)c2ccc(-c3ccccc3)cc2)[C@@H](NC(=O)c2ccccc2)c2cc(OCCCO)ccc2N1C(=O)Cc1ccc(OC)cc1 | -0.719 | 0.883 (inactive) | -0.414 (inactive) | 1.45 (inactive) | 0.734 | 0.258 (inactive) | -0.192 | 0.23 | -0.712 | -0.21 | -0.881 | -0.0345 | 0.565 | -0.486 (inactive) | 0.241 | -0.919 | 0.0903 | -0.56 | -0.237 | 0.54 |
